In PubChem BioAssay (NCATS):
Results filed as inconclusive are left out. A number with no mark means an inactive call. Activity calls are given as the source filed them. Calls follow the shape of the dose curve; as a rule, active = well fitted inhibition curve with a large enough effect; inconclusive = small, poorly fitted or top-dose-only effect; inactive = no such curve, though single readings can be large or run the other way.
% is scaled to controls: 0 for no effect and ±100 for the full control effect; potency is read from the fitted curve at half-maximal effect.

Assay: HTS Assay for Allosteric Antagonists of the Human D2 Dopamine Receptor: Hit Validation in HTRF (AID 624455);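 also: stable D1 dopamine receptor cell line scored for blocking the D1 response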
Conditions: Cells stably expressing D1 dopamine receptor, inhibition mode; series mostly up to 46.1 µM; activity, negative = inhibition: at the top concentration
Procedure, shortened: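 Inhibition of the D1-mediated response is measured by HTRF in cells that stably express the D1 dopamine receptor. Compounds reaching this step are hits from calcium-flux antagonism testing at EC80 dopamine in inducible Hek293 Trex D2 cells.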
In the case of `CC(=O)OCC1=C(C(=O)O)N2C(=O)[C@@H](NC(=O)CCC[C@@H](N)C(=O)O)[C@H]2SC1`, the “activity, negative = inhibition” value is reported as -4.94%. For `CCCC[N+]1(C)C2CC(OC(=O)[C@H](CO)c3ccccc3)CC1C1OC12` (stereo partly drawn), the “activity, negative = inhibition” value was -1.42%. With `CN1CC[C@@]2(C)c3cc(OC(=O)Nc4ccccc4)ccc3N(C)[C@@H]12` the “activity, negative = inhibition” value was -4.95%. In the case of `N[C@@H](Cn1oc(=O)[nH]c1=O)C(=O)O`, the “activity, negative = inhibition” value is reported as -1.89%. For `Cc1sc2ccccc2c1CC1=NCCN1`, the “activity, negative = inhibition” value was 0.283%. For `COc1ccc2c(c1)/C(=C/c1cnc[nH]1)C(=O)N2`, the “activity, negative = inhibition” value was 15.1%. With `C=CCN1C[C@@H](C)N([C@H](c2ccc(C(=O)N(CC)CC)cc2)c2cccc(OC)c2)C[C@@H]1C` the “activity, negative = inhibition” value was -0.955%. With `Cc1o[nH]c(=O)c1CC(N)C(=O)O` (stereo not drawn) the “activity, negative = inhibition” value was -6.13%. For `NC(N)=Nc1ccc2[nH]c3c(c2c1)C[C@@]1(O)[C@H]2Cc4ccc(O)c5c4[C@@]1(CCN2CC1CC1)[C@H]3O5`, the “activity, negative = inhibition” value was -4.47%. For `O=S1(=O)N(CCN2CC=C(c3c[nH]c4cc(F)ccc34)CC2)c2cccc3c2N1CCC3`, the “activity, negative = inhibition” value was 6.22%. For `CC(N)[C@H](O)c1ccc(O)c(O)c1` (stereo partly drawn), the “activity, negative = inhibition” value was -6.83%. In the case of `CCCN(CCC)[C@H]1CCc2c(F)ccc(O)c2C1`, the Potency is reported as 7.31 µM (active). With `CC(N)c1cccc(Cl)c1Cl` (stereo not drawn) the “activity, negative = inhibition” value was -6.4%. In the case of `CC(C)(C)c1o[nH]c(=O)c1CC(N)C(=O)O` (stereo not drawn), the “activity, negative = inhibition” value is reported as 5.31%. In the case of `O=[N+]([O-])/C=C/c1ccc2c(c1)OCO2`, the “activity, negative = inhibition” value is reported as 4.22%. With `CCCN(CCC)CCc1ccc(O)c(O)c1` the Potency was 0.092 µM (active). For `COc1ccc2c(c1O)-c1cccc3c1[C@@H](C2)N(C)CC3`, the “activity, negative = inhibition” value was -3.34%. For `CCOC(=O)c1ncn2c1[C@@H]1CCCN1C(=O)c1cc(OC)ccc1-2`, the “activity, negative = inhibition” value was 2.42%.
